The structures appear in SMILES notation. Several values for one entry are separate records, joined by “and”; a condition that tells them apart may be missing. Identical values can stand only once. Records with an inconclusive call do not appear. Activity calls are given as the source filed them. Calls follow the shape of the dose curve; as a rule, active = well fitted activation curve with a large enough effect; inconclusive = small, poorly fitted or top-dose-only effect; inactive = flat fitted curve, though single readings scatter.

Sequence of Lysosomal acid glucosylceramidase (Homo sapiens) (P04062 whole entry, looked up): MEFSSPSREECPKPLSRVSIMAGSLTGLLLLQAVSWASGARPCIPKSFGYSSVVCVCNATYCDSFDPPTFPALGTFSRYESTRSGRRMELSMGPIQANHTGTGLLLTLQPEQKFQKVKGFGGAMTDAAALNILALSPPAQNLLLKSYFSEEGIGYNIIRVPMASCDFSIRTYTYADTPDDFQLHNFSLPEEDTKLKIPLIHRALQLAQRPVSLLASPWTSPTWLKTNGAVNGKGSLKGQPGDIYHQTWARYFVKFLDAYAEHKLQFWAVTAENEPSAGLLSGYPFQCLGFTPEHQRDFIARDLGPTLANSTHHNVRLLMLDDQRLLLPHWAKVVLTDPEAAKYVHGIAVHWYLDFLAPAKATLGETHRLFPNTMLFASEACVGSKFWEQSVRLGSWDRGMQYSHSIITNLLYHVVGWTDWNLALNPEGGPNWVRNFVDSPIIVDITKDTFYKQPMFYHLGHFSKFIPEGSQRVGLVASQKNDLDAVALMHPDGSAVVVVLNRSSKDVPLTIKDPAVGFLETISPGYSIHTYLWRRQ

The target in the experiment is Lysosomal acid glucosylceramidase (Homo sapiens) (UniProt P04062). The experiment can be described thus: qHTS Assay for Inhibitors and Activators of N370S glucocerebrosidase as a Potential Chaperone Treatment of Gaucher Disease: Activity in Non-Mutant Spleen Confirmation for Probe SAR. To be noted: human spleen homogenate, 4-MU-beta-glucoside fluorescence; series mostly up to 57.5 µM. The source says:
NIH Chemical Genomics Center [NCGC] NIH Molecular Libraries Probe Production Centers Network [MLPCN] MLPCN Grant: MH086442-01 Assay Submitter (PI): Wei Zheng Glucocerebrosidase (GC) catalyzes the hydrolysis of beta-glucocerebroside to glucose and ceramide in lysosomes. Mutations in the glucocerebrosidase gene result in Gaucher disease, an autosomal recessive lysosomal storage disorder. Many of the mutations encountered in patients with Gaucher disease are missense alterations that may cause misfolding, decreased stability and/or mistrafficking of this lysosomal protein. […] These inhibitors include iminosugar analogs and three non-iminosugar inhibitors identified from a previous HTS of 62,000 compounds with the wild type recombinant enzyme. However, the enhancement of enzyme activity by the chaperone action of an enzyme inhibitor must be balanced against the direct inhibition of the enzyme. An enzyme activator could also function as a chaperone by binding to the enzyme and helping to correct its misfolding and mistrafficking. While activators for GC have not yet been identified, they may have better therapeutic potential than inhibitors. Therefore the discovery and development of chemical activators may provide a new strategy for the chaperone therapy. We have optimized a new assay using N370S mutant GC derived from the spleen of a Gaucher patient. […] In addition, the MLPCN compound library has expanded, which increases the chance of finding new and better probes. This confirmation assay tests for compound activity in spleen homogenate containing wildtype enzyme.
NCGC Assay Protocol Summary: This is a fluorogenic enzyme assay with 4-methylumbelliferyl-beta-D-glucopyranoside as the substrate and wildtype glucocerebrosidase from human spleen homogenate as the enzyme preparation. Upon the hydrolysis of this fluorogenic substrate, the resulting product, […] which can be detected by a standard fluorescence plate reader. Data were normalized to the controls for basal activity (without enzyme) and 100% activity (with enzyme). The AC50 values were determined from concentration-response data modeled with the standard Hill equation. Assay buffer: 50 mM citric acid (titrated with potassium phosphate to pH 5.0), 100 mM potassium chloride, 10 mM sodium chloride, 1 mM magnesium chloride, 0.01% Tween-20. 1536-well assay protocol: (1) Add 2 ul/well of spleen homogenate (27 ug final) (2) Add 23 nL compounds in DMSO solution. The final titration was 0.5 nM to 58 uM. (3) Add 2 ul of substrate (1 mM final) (4) Incubate at 37C for 40 min. (5) Add 2 ul stop solution (1M NaOH and 1M Glycine mixture, pH 10) (6) Detect the assay plate in a ViewLux plate reader (PerkinElmer) with Ex=365 nm and Em=440nm. Keywords: Glucocerebrosidase, beta-glucosidase, Gaucher Disease, pharmacological chaperone, chaperone therapy, high throughput screening, glucocerebrosidase inhibitor, MLSMR, MLSCN, NIH Roadmap, qHTS and NCGC
A general note: qHTS replaces the single test concentration by a dilution series.
As to `Cc1cc(C)n2ncc(C(=O)Nc3ccc(C(F)(F)F)cc3)c2n1`, the Potency is 1.46 µM (active).

As for `CC(=O)Nc1ccccc1NC(=O)c1cnn2c(C)cc(C)nc12`, the Potency entry was “inactive”.

For `O=C(Nc1ccccc1Sc1ccccc1)c1cnn2c1NC(=C1CC1)C=C2C(F)F`, the Potency was 4.61 µM (active).

As to `Cc1cccc(NC(=O)c2cnn3c(C)cc(C)nc23)c1`, the Potency is 8.19 µM (active).

Turning to `CNC(=O)c1cnn2c(C)cc(C)nc12`, the Potency entry is “inactive”.

Take `C#Cc1ccc(NC(=O)c2cnn3c(C)cc(C)nc23)cc1`: the Potency is 0.41 µM (active).

On to `Cc1cc(C)n2ncc(C(=O)Nc3ccc(C)c(C)c3)c2n1`, for which the Potency was 4.11 µM (active).

Consider `Cc1cc(C)n2ncc(C(=O)N3CCCC3)c2n1`, for which the Potency entry is “inactive”.

As for `Cc1cc(C)n2ncc(C(=O)Nc3ccc(Br)cc3)c2n1`, the Potency is 2.06 µM (active).

As to `Cc1cc(C)n2ncc(C(=O)Nc3ccc4c(c3)OCCO4)c2n1`, the Potency was 13 µM (active).

For the molecule `COc1ccc(NC(=O)c2cnn3c(C)cc(C)nc23)cc1OC`, the Potency result is “inactive”.

With `Cc1cc(C)n2ncc(C(=O)NC3CCC(C(C)(C)C)CC3)c2n1` (stereo not drawn), the Potency was 11.6 µM (active) and 2.06 µM (active).

Consider `Cc1ccc(NC(=O)c2cnn3c(C)cc(C)nc23)c(C)c1`, for which the Potency was 8.19 µM (active).

Regarding `Cc1cc(C)n2ncc(C(=O)Nc3ccc(S(C)(=O)=O)cc3)c2n1`, the Potency entry is “inactive”.

As to `Cc1ccc(NC(=O)c2cnn3c(C)cc(C)nc23)cc1`, the Potency was 3.26 µM (active).

For `Cc1cc(C)n2ncc(C(=O)Nc3ccc4c(c3)CCC4)c2n1`, the Potency was 2.91 µM (active).

Consider `Cc1cc(C)n2ncc(C(=O)NC(C)C)c2n1`, for which the Potency result is “inactive”.

Consider `Cc1cc(C)n2ncc(C(=O)Nc3cccc(C#N)c3)c2n1`, for which the Potency entry is “inactive”.

Take `Cc1cc(C)n2ncc(C(=O)Nc3ccc4c(c3)OCO4)c2n1`: the Potency is 13 µM (active).

In the case of `COc1ccc(NC(=O)c2cnn3c(C)cc(C)nc23)cc1`, the Potency was 20.6 µM (active).

As to `CC(=O)Nc1ccc(NC(=O)c2cnn3c(C)cc(C)nc23)cc1`, the Potency entry was “inactive”.

Take `Cc1cc(C)n2ncc(C(=O)Nc3ccncc3)c2n1`: the Potency result is “inactive”.

As for `CCc1ccc(NC(=O)c2cnn3c(C)cc(C)nc23)cc1`, the Potency was 2.91 µM (active).

The values are drawn from PubChem BioAssay AID488849 (National Center for Advancing Translational Sciences (NCATS), 2010).
